Measured values from PubChem BioAssay (EPA / NIEHS).
Results filed as inconclusive are left out. Active and inactive are the calls of the source. The calls were made as follows, unless noted: active = hit-call score of the fitted dose curve at least 0.9, where 1 is the maximum; inactive = score below 0.9.

How the values were obtained:
[1] = CCTE_Mundy_HCI_Cortical_Synap_Neur_Matur_BPCount: CCTE's Synaptogenesis and Neurite Maturation Assay in rat cortical cells for Branch Point Count, Mundy Lab (AID 2284211)
Method in brief: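 In this multiplexed morphology assay, cortical cells from rat receive chemicals at DIV 7 and are fixed at DIV 12, then immunostained and imaged; branch points are counted, with DMSO as baseline.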

[2] = CCTE_Mundy_HCI_Cortical_NOG_NeuriteCount: CCTE's Neurite Outgrowth Assay in rat cortical cells for Neurite Count, Mundy Lab (AID 2284212);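 also: cells fixed about two days after chemical exposure began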
Method in brief: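 Rat cortical primary cells; compound added 2 h post-plating, 1/10 dilution of working solution. Anti-betaIII-tubulin/AF488 ICC; ArrayScan neurite count vs DMSO.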

[3] = CCTE_Mundy_HCI_Cortical_NOG_NeuriteLength: CCTE's Neurite Outgrowth Assay in rat cortical cells for Neurite Length, Mundy Lab (AID 2284213);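 also: neurites imaged about 48 to 50 h after chemical exposure began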
Method in brief: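 First, rat primary cortical cells were plated and, 2 h later, given test chemical as a 1/10 dilution. Finally, βIII-tubulin immunostaining enabled automated imaging of neurite length.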

[4] = CCTE_Mundy_HCI_Cortical_Synap_Neur_Matur_NeuriteLength: CCTE's Synaptogenesis and Neurite Maturation Assay in rat cortical cells for Neurite Length, Mundy Lab (AID 2284214)
Method in brief: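 DMSO-normalised neurite length, from high-content imaging of anti-MAP2-stained rat cortical cells fixed at DIV 12. Glia were suppressed with AraC (DIV 5) before chemical exposure from DIV 7.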

[5] = CCTE_Mundy_HCI_Cortical_Synap_Neur_Matur_SynapseCount: CCTE's Synaptogenesis and Neurite Maturation Assay in rat cortical cells for Synapse Count, Mundy Lab (AID 2284218)
Method in brief: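 Endpoint: synapses/neuron by HCI (synaptophysin puncta on MAP2-labelled neurites, Hoechst nuclei). Rat primary cortical cells, AraC DIV 5, dosed DIV 7, fixed DIV 12; DMSO negative control.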

[6] = CCTE_Mundy_HCI_Cortical_Synap_Neur_Matur_NeuriteCount: CCTE's Synaptogenesis and Neurite Maturation Assay in rat cortical cells for Neurite Count, Mundy Lab (AID 2284222);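 also: exposure from day 7 to day 12 in vitro with readout at day 12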
Method in brief: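 In this multiplexed morphology readout, rat primary cortical neurons are fixed at DIV 12 following dosing at DIV 7 and stained for MAP2, synaptophysin and nuclei. High-content image analysis yields neurite count.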

[7] = CCTE_Mundy_HCI_Cortical_Synap_Neur_Matur_CellBodySpotCount: CCTE's Synaptogenesis and Neurite Maturation Assay in rat cortical cells for Cell Body Spot Count, Mundy Lab (AID 2284223)
Method in brief: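 Rat cortical neurons; AraC @ DIV 5; dose + media change DIV 7; fix DIV 12; anti-MAP2/anti-synaptophysin IF, Hoechst; HCI count of soma synaptophysin puncta/neuron; DMSO = negative control.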

[8] = UKN2_HCS_IMR90_cell_viability: Viability Assessment in the University of Konstanz (UKN) Leist Lab Neural Crest Cell Migration Assay in human induced IMR90 Pluripotent Stem Cells (UKN2) (AID 2284233);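 also: cells exposed to compound for 24 h after a 24 h migration phase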
Method in brief: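 After calcein-AM/Hoechst staining, viability is quantified by high-content fluorescence imaging, relative to DMSO, in iPSC (IMR90)-derived neural crest cells. Exposure lasts 24 h, starting after a 24 h migration period on PLO/laminin/fibronectin coating.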

[9] = CCTE_Mundy_HCI_Cortical_NOG_NeuronCount: CCTE's Neurite Outgrowth Assay in rat cortical cells for Neuron Count, Mundy Lab (AID 2284236; active = hit-call score of the fitted dose curve at least 0.9, where 1 is the maximum;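 also: neurons counted by imaging betaIII-tubulin and Hoechst stained cortical cells; cells exposed to compound for about 48 hours before fixation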)
Method in brief: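 Read-out: neuron number by high-content imaging of betaIII-tubulin (Alexa Fluor-488) and Hoechst-labelled rat primary cortical cells.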

[10] = CCTE_Mundy_HCI_Cortical_NOG_BPCount: CCTE's Neurite Outgrowth Assay in rat cortical cells for Branch Point Count, Mundy Lab (AID 2284237);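 also: branch points counted about two days after chemical exposure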
Method in brief: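 Measured 50.33 h after dosing, this morphology endpoint uses rat primary cortical cultures labelled for betaIII-tubulin. Branch points are quantified by high-content imaging, with DMSO as negative control and baseline.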

[11] = CCTE_Mundy_HCI_hNP1_Casp3_7: CCTE's Caspase-Glo 3/7 Assay in human neuroprogenitor cells for Apoptosis, Mundy Lab (AID 2284240)
Method in brief: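 Apoptosis is scored by activated caspase-3/7 luminescence in WA09-derived neural progenitor cells, measured 26.5 h after chemical dosing. Values represent gain of signal relative to DMSO vehicle.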

[12] = IUF_NPC2a_radial_glia_migration_120hr: Leibniz Research Institute for Environmental Medicine (IUF) 120-hour Neural Progenitor Cell Migration Assay for Radial Glia Migration (NPC2a) (AID 2284298)
Method in brief: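 Readout: distance in um from sphere core edge to migration-area edge, derived from Hoechst nuclei density with a threshold-defined polynomial boundary. Spheres: hNPC, GW 16-19, 0.3 mm, on PDL/laminin; exposure 5 days; DMSO is baseline.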

[13] = IUF_NPC2a_radial_glia_migration_72hr: Leibniz Research Institute for Environmental Medicine (IUF) 72-hour Neural Progenitor Cell Migration Assay for Radial Glia Migration (NPC2a) (AID 2284299)
Method in brief: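 Spheres of human primary neural progenitors migrate on poly-D-lysine/laminin under compound exposure at 37C, 5% CO2. The 72 h radial glia migration distance comes from brightfield images, measured manually.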

[14] = IUF_NPC3_neuronal_differentiation_120hr: Leibniz Research Institute for Environmental Medicine (IUF) 120-hour Neuronal Differentiation Assay (NPC3) (AID 2284301)
Method in brief: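 Value is percent TUBB3-positive neurons among Hoechst-stained nuclei in the migration area, scored by trained CNN after 120 h differentiation. Primary hNPC spheres on poly-D-lysine/laminin, N2 medium, continuous dosing from day 0, half-refeed day 3; DMSO reference.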

[15] = IUF_NPC4_neurite_length_120hr: Leibniz Research Institute for Environmental Medicine (IUF) 120-hour Neuronal Morphology Assay for Neurite Length (NPC4) (AID 2284302)
Method in brief: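 Neurite length, the mean in um across TUBB3-stained neurons, is derived by skeletonization of high-content images after 120 h differentiation. Compound exposure, 7 concentrations plus solvent control, ran from plating of hNPC spheres on poly-D-lysine/laminin, with medium half-replaced on day 3.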

[16] = IUF_NPC5_oligodendrocyte_differentiation_120hr: Leibniz Research Institute for Environmental Medicine (IUF) 120-hour Oligodendrocyte Differentiation Assay (NPC5) (AID 2284304; active = hit-call score of the fitted dose curve at least 0.9, where 1 is the maximum;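 also: primary human fetal neural progenitor spheres plated to migrate and differentiate; share of O4-positive cells among Hoechst nuclei found by CNN image analysis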)
Method in brief: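 Oligodendrocyte differentiation was scored after 120 h as the O4-positive share of Hoechst-stained nuclei across the neurosphere migration area, using a trained convolutional neural network on high-content fluorescence images. Human fetal neural progenitor spheres were dosed from day 0, normalised to DMSO.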

[17] = IUF_NPC2-5_cytotoxicity_120hr: Cytotoxicity Assessment at 120 hours in the Leibniz Research Institute for Environmental Medicine (IUF) Neural Progenitor Cell Migration and Differentiation Assay (NPC2-5) (AID 2284307; active = hit-call score of the fitted dose curve at least 0.9, where 1 is the maximum)
Method in brief: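 Sphere plating starts differentiation and exposure together at day 0. Compound solution is half-replaced on day 3. At 120 h, medium supernatant is taken for an LDH membrane-integrity read based on resazurin reduction to resorufin fluorescence.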

[18] = IUF_NPC2-5_cell_number_120hr: Cell Number Assessment at 120 hours in the Leibniz Research Institute for Environmental Medicine (IUF) Neural Progenitor Cell Migration and Differentiation Assay (NPC2-5) (AID 2284308);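 also: count of Hoechst-stained nuclei in migration zone around plated human neural progenitor spheres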
Method in brief: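 hNPC spheres, one per well, PDL/laminin, N2 medium, 37C, 5% CO2. Dosing day 0 → half-medium change with fresh compound day 3 → fix 120 h. Readout: Hoechst+ nuclei count, migration area; 7 concentrations plus solvent control.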

[19] = IUF_NPC2-5_viability_120hr: Viability Assessment at 120 hours in the Leibniz Research Institute for Environmental Medicine (IUF) Neural Progenitor Cell Migration and Differentiation Assay (NPC2-5) (AID 2284312)
Method in brief: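 Alamar blue resorufin fluorescence read after 5 days of differentiation, with compound present from day 0 and replenished at day 3. Primary hNPC spheres on laminin-coated plates, 37C; seven concentrations plus solvent control, fitted against DMSO.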

[20] = IUF_NPC1_cytotoxicity_72hr: Cytotoxicity Assessment at 72 hours in the Leibniz Research Institute for Environmental Medicine (IUF) Neural Progenitor Cell Proliferation Assay (NPC1) (AID 2284332; active = hit-call score of the fitted dose curve at least 0.9, where 1 is the maximum;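 also: rising LDH signal means more cytotoxicity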)
Method in brief: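 Readout is fluorescence from LDH-dependent resazurin conversion, sampled from culture medium after compound contact lasting 72 h. Each well holds one 0.25-0.35 mm human progenitor sphere kept at 37C, 5% CO2 with EGF and FGF.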

[21] = CCTE_Mundy_HCI_iCellGluta_NOG_NeuronCount: CCTE's Neurite Outgrowth Assay in iCellGluta cells for Neuron Count, Mundy Lab (AID 2284340; active = hit-call score of the fitted dose curve at least 0.9, where 1 is the maximum;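 also: cells fixed about 48 h after compound addition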)
Method in brief: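 Neuron count read by automated high-content imaging of Hoechst 33342 and betaIII-tubulin/Alexa Fluor-488 labelling in human iPSC glutamatergic neurons. Activity fitted relative to DMSO.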

[22] = CCTE_Mundy_HCI_iCellGluta_NOG_NeuriteCount: CCTE's Neurite Outgrowth Assay in iCellGluta cells for Neurite Count, Mundy Lab (AID 2284342; active = hit-call score of the fitted dose curve at least 0.9, where 1 is the maximum;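 also: chemical exposure about 48 hours starting 2 hours after plating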)

## CCOP(=O)(OCC)SCSC(C)(C)C
[1]
  outcome: inactive
[2]
  AC50: 75.4 µM (active)
[3]
  AC50: 49.5 µM (active)
[4]
  outcome: inactive
[5]
  outcome: inactive
[6]
  outcome: inactive
[7]
  outcome: inactive
[8]
  outcome: inactive
[9]
  AC50: 84.1 µM (active)
[10]
  AC50: 62.1 µM (active)
[11]
  outcome: inactive
[12]
  AC50: 0.875 µM (active)
[13]
  outcome: inactive
[14]
  outcome: inactive
[15]
  outcome: inactive
[16]
  outcome: inactive
[17]
  outcome: inactive
[18]
  outcome: inactive
[19]
  outcome: inactive
[20]
  outcome: inactive
[21]
  outcome: inactive
[22]
  AC50: 21.9 µM (active)
